# ATXN viability: reduces viability in counter-screen for ATXN expression inhibitors; S2 cells (HEK-293 line with an ATXN2-luciferase reporter) viability, CellTiter-Fluor protease fluorescence, 24 h; Potency, µM (doses to about 56.7 µM), most hits filed as cytotoxic; 400,000 tested, 0.49% active; further: nearly all actives have a fitted effect of over 40% in size
# KB-V1 cytotox: KB-V1 MDR subline cytotoxicity; KB-V1 MDR cells viability, CellTiter-Glo, 72 h; Potency, µM (doses to about 46.1 µM), usual class: cytotoxic; 400,000 tested, 3.4% active; AID 1347076; further: on the % scale 0 is the no-effect control and ±100 the full control effect; nearly all actives have a fitted effect of over 60% in size
#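 qHTS viability screen in drug-selected KB-V1 MDR cells: 72 h compound treatment at 37 degrees C, ATP luminescence end point.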
# HepG2 tox: kills HepG2 cells in TGF-b inhibitor counter-screen; Potency, µM (titrated, usually from 46.1 µM), without a hit: at the highest dose activity change, negative = cytotoxicity, most hits filed as cytotoxic; 410,000 tested, 0.76% active; HepG2 CAGA-GFP viability, ATP luminescence, 18 h; AID 588856
#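 CellTiter-Glo luminescence gave cytotoxicity after 18 hours at 37 degrees C. The cells were HepG2 CAGA-GFP in 1% FBS DMEM, stimulated with 500 pg/mL TGF-beta after compound addition. %Activity was normalised to no-cell wells (complete cell-killing) and DMSO (no toxicity), and curves were fitted and classified.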
# TGFb SMAD3 inh: blocks TGF-b signaling | HepG2 CAGA-GFP TGF-b/SMAD3 reporter, GFP fluorescence, 18 h; TGF-beta stimulated, 500 pg/mL final | Potency, µM (titrated, usually from 46.1 µM), inactives show at the top dose activity, negative = inhibition, hits mostly inhibitors | 410,000 tested, 1.2% active | AID 588855; further: on the % scale 0 is the no-effect control and ±100 the full control effect; nearly all actives have a fitted effect of over 65% in size
#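 Per well, imaged GFP fluorescence of HEPG2 CAGA-GFP cells gives the signal; cells get compound, then TGF-beta (500 pg/mL final), 18 h at 37 degrees C; %Activity versus -TGF-beta and +DMSO controls.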
# KB-3-1 cytotox: KB-3-1 parental cell cytotoxicity | KB-3-1 viability, CellTiter-Glo ATP luminescence, 72 h | Potency, µM (top dose mostly 46.1 µM), actives largely listed as cytotoxic | 400,000 tested, 1.4% active | AID 1347075; further: on the % scale 0 is the no-effect control and ±100 the full control effect; nearly all actives have a fitted effect of over 60% in size
#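 Screening of KB-3-1 cells (DMEM, 10% FBS, phenol-red free) ran from lowest to highest compound concentration; after 72 h at 37 °C viability was read luminescently and curves fitted.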
# ATXN2 expr inh: reduces ATXN2 reporter expression in HEK-293 cells; HEK-293 ATXN2-luciferase reporter, luminescence, 24 h; Potency, µM (highest dose often 57 µM), for inactives: at the highest dose activity change, negative = inhibition, actives largely listed as inhibitors; 360,000 tested, 0.72% active; AID 1745845; further: on the % scale 0 is the no-effect control and ±100 the full control effect; nearly all actives have a fitted effect of over 55% in size
#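 qHTS (up to 57 uM final) was run with 24 h compound exposure of reporter cells at 37 °C. Each well was multiplexed: SteadyGlo luminescence measured ATXN2-luciferase expression after a fluorogenic Gly-Phe-AFC viability readout (25 uM final).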
# Active calls of the source: *; i = inactive; ? = inconclusive; / = no result shown. An excerpt weighted towards active compounds, which were near 5.9% of everything screened. The call rests on the fitted dose curve; in most records, active means well fitted curve in the direction sought with a large enough effect; inconclusive means small, poorly fitted or top-dose-only effect, or another doubt; inactive means no such curve, though single readings can be large; an effect the other way counts as inactive or inconclusive. Potency means the concentration at half of the fitted maximal effect.
SMILES,ATXN viability,KB-V1 cytotox,HepG2 tox,TGFb SMAD3 inh,KB-3-1 cytotox,ATXN2 expr inh
O=C(COc1ccc(F)cc1)N(c1ccccn1)C1CCCCC1,i,21µM*,-20%,1%,i,-2%
COc1ccc(NC(=O)CSc2nc(C)cs2)c([N+](=O)[O-])c1,?,23µM*,-4%,-2%,i,21%
COc1ccc2nc(SCC(O)c3cccc(Br)c3)[nH]c2c1 (stereo not drawn),/,/,-4%,0%,/,/
Cc1ccc(C(=O)Nc2cccc(C(=O)O)c2)cc1S(=O)(=O)N1CCOCC1,i,i,-10%,-15%,i,?
COc1ccc(CC(=O)NCc2ccc(-n3cccc3)cc2)cc1OC,?,8.2µM*,-4%,0%,4.1µM*,-24%
COC(=O)[C@@]12C[C@@H](CC(=O)NCC34CC5CC(CC(C5)C3)C4)C(=O)N(Cc3ccco3)C1=CCC(C)(C)C2,/,15µM*,/,/,?,/
CCOc1ccc2nc(N(CCN(C)C)C(=O)c3cc4ccccc4cc3OC)sc2c1,?,?,-18%,?,?,/
CCOC(=O)C(CC)(CC)C(=O)/C=C/c1ccc(Br)cc1,i,18µM*,-17%,-1%,21µM*,-38%
O=C(O)c1ccc(S(=O)(=O)NC2CCCCC2)cc1,i,i,10%,-3%,i,0%
COc1ccc(C(=O)/C(C#N)=N/Nc2ccc([N+](=O)[O-])cc2)cc1,/,8.2µM*,-56%,?,2.3µM*,/
O=C(N/N=C/c1ccc[nH]1)c1ccccc1O,i,5.2µM*,1%,-27%,?,45%
Nc1ncc(Br)cc1S(=O)(=O)NCCC(=O)Nc1cccc(Cl)c1,i,?,-21%,-10%,i,?
COc1cc(C(=S)N2CCN(c3cccc(Cl)c3)CC2)ccc1O,i,?,-9%,-22%,8.2µM*,-20%
Cc1ccc(-c2nc(C=Nc3ccc(O)cc3)c(O)o2)cc1,i,?,-19%,-3%,i,/
Cn1cccc1/C=C1\SC(=Nc2ccccc2)NC1=O,?,2.6µM*,-2%,?,2.3µM*,/
CS(=O)(=O)Nc1cccc(NC(=O)C2Cc3c(-c4ccccc4)ccnc3O2)c1 (stereo not drawn),i,i,-60%,-12%,16µM*,0%
Cc1cccc(-c2nc(N3CCN(c4ccc(F)cc4)CC3)c3ccccc3n2)c1,i,i,-3%,-3%,i,11%
Cc1ccc(N(C)S(=O)(=O)c2ccc3[nH]cc(C(=O)O)c(=O)c3c2)cc1C,/,/,1%,0%,/,/
O=C(Nc1cccc(-c2csc(Nc3ccc(Cl)cc3)n2)c1)c1ccccc1,16µM*,i,-17%,?,i,?
COc1ccc2c(c1)c1c(c(=O)n(-c3ccccc3C)c(=O)n1C)n2C,i,i,6%,12%,i,-2%
CC(C)N(c1ccccc1)c1ccc(NC(=O)CCl)cc1,27µM*,?,-119%,?,i,?
COc1ccc(OC(=O)c2nc(SCc3ccc(C)cc3)ncc2Cl)cc1,/,/,-22%,-24%,/,/
CC(=O)Nc1cc(C(=O)OC(C(=O)c2ccccc2)c2ccccc2)ccc1C (stereo not drawn),i,16µM*,-31%,-12%,i,13%
CCN(CC)CCN(C(=O)c1ccco1)c1nc2c(C)cccc2s1,i,i,-31%,-13%,i,-11%
O=C(Nc1ccn(Cc2ccc(Cl)cc2)n1)c1ccc2c(c1)OCO2,i,i,-16%,8%,i,19%
SMILES,ATXN viability,KB-V1 cytotox,HepG2 tox,TGFb SMAD3 inh,KB-3-1 cytotox,ATXN2 expr inh
Cc1nn(Cc2ccccc2)c(C)c1NC(=O)CSc1nc2sc3c(c2c(=O)n1C)CCC3,i,?,-24%,10%,9.2µM*,-21%
CCN(C(=O)Cn1nnc2sc(-c3ccccc3)cc2c1=O)c1cccc(C)c1,i,i,-1%,-10%,i,4%
O=C(Cc1ccccc1)NCC(=O)N/N=C/c1ccc([N+](=O)[O-])s1,?,?,16µM*,?,?,?
COc1ccc(CNC(=O)c2cc(-c3ccncc3)nc3c(C)cc(C)cc23)cc1OC,?,23µM*,7%,1%,i,-19%
C=CCc1c(C)nc(SC)nc1Nc1ccccc1,i,?,-20%,-2%,i,-9%
Cn1c(-c2ccc(F)cc2)cnc1NCc1ccc(C#N)cc1,i,21µM*,3%,0%,i,0%
COc1cccc(Nc2nc3ccc(C(=O)c4ccccc4)cc3n3c(C)nnc23)c1,i,i,-8%,-4%,i,-11%
Cc1ccc(NC(=O)CSc2ccccc2NC(=O)c2cccc(Cl)c2)cc1Cl,i,?,-5%,-19%,i,2%
C/C(=N\NC(=O)c1ccc(CN2CCc3ccccc3C2)cc1)c1ccccc1O,i,?,-1%,?,15µM*,16µM*
CCc1ccc(C2CC(=O)Nc3cc4c(cc32)OCO4)cc1 (stereo not drawn),i,i,-21%,-28%,i,-24%
COCc1ccc(C(=O)N2CCOc3ccc(CN4CCN(c5ccc(F)cc5)CC4)cc3C2)o1,i,/,/,/,/,/
COc1cccc(C2c3cc4c(cc3OC(C)(N3CCCC3)C2C)OCO4)c1O (stereo not drawn),i,16µM*,-7%,?,?,3%
O=C1CCCN1c1ccc(S(=O)(=O)N2CCCCC2)cc1[N+](=O)[O-],i,i,6.3µM*,-6%,i,3%
CC(C)C(=O)Nc1cccc(S(=O)(=O)NC2=NCCC2)c1,i,?,-6%,12%,i,/
Cn1c2c(c3cnc4cc(Cl)ccc4c31)CN(Cc1ccc(Cl)cc1)CC2,/,i,0%,-1%,?,/
COc1ncc(-c2ccc(N3C(c4ccc([N+](=O)[O-])cc4)=Cc4ccccc4C3CC(C)=O)cc2)cn1 (stereo not drawn),i,i,/,/,i,1%
CC(C)c1ccc(NC(=O)N2CCN(c3ccc(Cl)c(Cl)c3)CC2)cc1,/,/,-52%,/,/,/
CNC(=O)CSc1nc(N)c2c3c(sc2n1)CCC3,i,21µM*,-6%,8%,i,24%
COC(=O)c1c(NC(=O)c2ccc(C)c(S(=O)(=O)Nc3ccccc3C)c2)sc2c1CCCC2,i,23µM*,-8%,?,i,-1%
Cc1ccc(C)c(S(=O)(=O)C(C#N)c2nc3ccccc3nc2N2CC(C)OC(C)C2)c1 (stereo not drawn),i,?,-29%,-24%,18µM*,-22%

# Screens: PubChem BioAssay, National Center for Advancing Translational Sciences (NCATS)
